Only a selection was taken, and hits are over-represented in it overall.
SF1 inhibitor = inhibitors of human nuclear receptor SF-1 | CHO-K1 Gal4-SF-1 LBD luciferase reporter | hit rate 0.55% among 65,000 | AID 525 | Q13285 | inhibition, % at 10 µM;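 active = inhibition above the mean inhibition of all tested compounds plus 3 SD, cut at about 48% in these data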
Target sequence (Q13285 whole entry, looked up, the tested form may be a part): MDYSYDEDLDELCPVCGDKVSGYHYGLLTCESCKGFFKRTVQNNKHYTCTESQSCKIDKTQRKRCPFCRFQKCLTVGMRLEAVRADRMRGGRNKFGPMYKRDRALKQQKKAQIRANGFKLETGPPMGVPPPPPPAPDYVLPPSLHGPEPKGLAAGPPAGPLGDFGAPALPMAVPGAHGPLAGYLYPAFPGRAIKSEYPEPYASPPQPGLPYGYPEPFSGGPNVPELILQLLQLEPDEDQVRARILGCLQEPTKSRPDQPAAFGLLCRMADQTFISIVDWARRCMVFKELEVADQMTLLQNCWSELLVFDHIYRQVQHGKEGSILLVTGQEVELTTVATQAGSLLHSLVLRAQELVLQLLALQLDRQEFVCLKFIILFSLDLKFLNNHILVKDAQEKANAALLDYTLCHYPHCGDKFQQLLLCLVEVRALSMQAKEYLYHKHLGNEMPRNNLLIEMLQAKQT
Hits are given with their value; n = inactive.

SMILES	SF1 inhibitor
CCOc1ccc(-n2cc(C(=O)N3CCN(C)CC3)c3cc(OC)c(OC)cc3c2=O)cc1	n
Cc1ccc(C2=Nc3ccccc3NC(C)(c3ccc(C)o3)C2)o1 (stereo not given)	n
O=C(NCCc1ccccc1)c1noc2c1CCCCC2	n
Cc1c(C(=O)O)oc2ccc(S(=O)(=O)NCc3ccc4c(c3)OCO4)cc12	n
CCN(c1ccccc1)c1ncnc2c1cnn2-c1ccccc1	n
CC1CCc2nc(NC(=O)c3ccco3)sc2C1 (stereo not given)	64
Cc1ccccc1-c1noc(-c2ccc(O)cc2)n1	n
O=C(NC1CCCCCC1)C1CCN(C(=O)Cc2ccccc2)CC1	n
COC(=O)Cn1c(C)nc2c(sc3nc(C)cc(C)c32)c1=O	n
CN1/C(=C/C(=O)c2nc(S(C)(=O)=O)ncc2Cl)C(C)(C)c2ccccc21	61
COc1cccc(-c2c(NC(=O)c3ccco3)n(-c3ccc(C)cc3)nc(C)c2=O)c1	n
CC1=C(c2ccc(C)cc2)S(=O)(=O)N(CC(=O)O)C1=O	n
Cc1c(NC(=O)CCCCCN2C(=O)C3C4C=CC(C4)C3C2=O)c(=O)n(-c2ccccc2)n1C (stereo not given)	n
CC(=O)Nc1cccc(-c2nnc(-c3ccccc3)o2)c1	n
COc1ccc(N=c2scc(-c3ccc(S(=O)(=O)N4CCOCC4)cc3)n2CCCO)cc1	64
Cc1nc2nc(-c3ccccc3)cn2nc1C	55
Cc1ccc(S(=O)(=O)c2nc(-c3ccco3)oc2SCC(=O)NCC2CCCO2)cc1 (stereo not given)	n
CCOC(=O)N1CCC(NC(=O)C2CCCN(Cc3nc(-c4cccc(Cl)c4)oc3C)C2)CC1 (stereo not given)	58
Cc1onc(-c2ccccc2)c1C(=O)Nc1cccc(C#N)c1	n
COc1ccc(C(=O)NC(=O)Nc2cc(C)ccn2)cc1	89
COc1ccc(CCC(=O)Nc2ccc(-c3noc(-c4ccc(OC)c(OC)c4)n3)cc2)cc1	n
Cc1c(C(=O)N2CCOCC2)[nH]c2c1C(=O)CC(c1ccccc1Cl)C2 (stereo not given)	n
COC(=O)CCCC(=O)Nc1ccc(Cl)c(Cl)c1	n
CN(c1ccccc1)c1nc2ccsc2c(=O)s1	n
Cc1cccc2cc(C#N)c(SCC(=O)N3CC(=O)Nc4ccccc43)nc12	64
SMILES	SF1 inhibitor
COC(=O)c1ccccc1NC(=O)Nc1cc(C)cc(C)n1	n
CC1CCN(c2ccc(NC(=O)c3cccnc3)cc2)CC1	n
Cc1nnc(Sc2nc(Sc3nnc(C)s3)nc(N3CCN(C)CC3)n2)s1	96
CCc1ccc2oc(-c3cc(N=Cc4cccc(OC)c4O)ccc3O)nc2c1	51
CCC(NC(=O)Nc1ncccc1C)(C(F)(F)F)C(F)(F)F	n
O=C(CSc1nnnn1-c1ccccc1)Nc1nsc(-c2ccc(Cl)cc2)n1	88
O=C(c1ccncc1)N1C2C=CC(C2)C1(C(F)(F)F)C(F)(F)F (stereo not given)	n
c1ccc(-c2nc3ccccc3s2)nc1	n
CC(C)n1nc(C(=O)NCCc2ccc(S(N)(=O)=O)cc2)c2ccccc2c1=O	n
COc1ccc(-c2cc3nc4n(c(=O)c3s2)CCC4)cc1	78
O=C(Nc1ccc2c(c1)OCO2)c1ccc(COc2ccc3c(c2)CCC3)o1	n
O=C(OCC#CCSc1nc2ccccc2o1)c1ccco1	n
Cn1cc(C(=O)NCCN2CCN(c3ccccc3F)CC2)c2c3ccccc3n(C)c2c1=O	n
Cc1ccc(OCCSc2nnc(-c3ccncc3)n2C)cc1	n
CCOc1ccc(OCC)c(NC(=O)CSc2nc3c(c(=O)n(C)c(=O)n3C)n2C(C)C)c1	n
CCCCN(CC)C(=O)c1ccc(Cl)c(Cl)c1	n
Cn1c(N)c(C(=O)CSc2nc3ccccc3n2-c2ccccc2)c(=O)n(C)c1=O	n
O=C(O)c1cc2nc(-c3ccccc3)cc(C(F)(F)F)n2n1	n
COc1ccc(-c2nnc(NC(=O)c3ccc(S(=O)(=O)N4COCC4(C)C)cc3)o2)cc1	50
C=CCSc1nncn1/N=C/c1ccc(OC)cc1	n
O=C(Nc1ccc(Br)cn1)c1ccc2nccnc2c1	n
c1ccc(-n2ncc3c(NCCN4CCCCC4)ncnc32)cc1	n
Cn1c(-c2ccc(F)cc2)cnc1SCC(=O)Nc1ccccc1N1CCOCC1	n
Cc1cc(C(=O)Nc2cccc(C(=O)O)c2)oc1C	69
CCc1ccc(N2CCCn3c2nc2c3c(=O)n(CCN3CCOCC3)c(=O)n2C)cc1	n
SMILES	SF1 inhibitor
COc1ccc(-c2cc(C(=O)N3CCCCC3)no2)cc1OC	n
Cc1oc(-c2ccc3c(c2)OCCO3)cc1C(=O)O	81
O=c1c2cnn(-c3ccc(F)cc3)c2ncn1Cc1ccccn1	n
CCOc1cc(C(=O)Nc2ccc(S(=O)(=O)N3CCOCC3)cc2)cc(OCC)c1OCC	n
COc1ccc(OC)c(NC(=O)CCN2CCCC(C)C2)c1 (stereo not given)	n
O=c1nc(N2CCOCC2)ccn1Cc1ccc(Br)cc1	n
COCCn1c(C)cc(C(=O)CSc2nc3ccccc3c(=O)[nH]2)c1C	n
C/C=C/c1ccc(OC)c(OC(C)=O)c1	n
COc1ccc(C(=O)/C=C/Nc2cccc(C)n2)cc1OC	n
COC(=O)c1ccc2c(=O)n(CCN3CCOCC3)c(SCC(=O)NC3CCCCC3)nc2c1	n
CCOC(=O)c1c(N)sn(-c2ccccc2C)c1=S	n
CCOC(=O)c1c(C)n(CC(O)c2ccccc2)c2ccc(O)cc12 (stereo not given)	n
COc1ccc(N2C(=O)CC(c3ccc(OC(C)C)cc3)C2=O)cc1 (stereo not given)	n
Cn1cnnc1SCc1ccc(C#N)cc1Cl	n
COc1ccc(Nc2ncc3c(n2)CC(c2ccc(OC)cc2)CC3=O)cc1 (stereo not given)	n
Cc1cccc(NC(=O)c2cc3ccccc3o2)c1	n
Cc1cc(NC(=O)c2cc(-c3ccccn3)nc3ccccc23)no1	n
COc1cc(C2C(C#N)=C(N)Oc3cc(N(C)C)ccc32)cc2c1OCO2 (stereo not given)	59
N#Cc1c(NC(=O)CSc2ncn[nH]2)sc2c1CCCCC2	88
CC1(C)C2CCC1(C)C(OC(=O)CSc1nc(N)cc(=O)[nH]1)C2 (stereo not given)	n
CCN(CC)C(=O)CSc1ncnc2c(-c3cccs3)nsc12	n
Cc1ccc(-c2nc(-c3ccccn3)no2)cc1Cl	86
COc1ccc(-c2nc(C)c(C(C)=O)n2O)cc1OC	n
COc1ccc(C(CCc2ccc(C)o2)NC(=O)Nc2ccc(OC)cc2OC)cc1 (stereo not given)	n
O=C(Nc1nccs1)c1ccc(COc2ccccc2Br)o1	n
O=C1c2ccccc2C(O)N1c1ccc(Cl)cc1 (stereo not given)	n
COCCn1c(C)cc(C(=O)COC(=O)c2ccc3ncsc3c2)c1C	n
CC(C)Cn1c(N)c(C(=O)CSc2ccc3c(c2)OCCO3)c(=O)n(C)c1=O	69
Cc1cc2c(cc1C)NC(c1c(C)n(C)n(-c3ccccc3)c1=O)C1=C(CC(C)(C)CC1=O)N2 (stereo not given)	n
